Among the data in PubChem BioAssay (Tox21) are Potency and activity change, negative = cytotoxicity values, retold here.

Inconclusive results are not listed. Entries that show only a call come without a potency. Unmarked numbers belong to inactive results. Active and inactive are the calls of the source. The call rests on the fitted dose curve; in most records, active means well fitted cell-killing curve with a large enough effect in the repeat runs; inconclusive means weak or mixed curves, or effect the other way; inactive means no such curve, though single readings can be large or run the other way.

The test can be described thus: qHTS assay to identify small molecule agonists of the estrogen receptor alpha (ER-alpha) signaling pathway in the presence of an antagonist - cell viability counter screen (AID 1259386). Further: nearly all actives have a fitted effect of over 30% in size. The note with it: VM7Luc4E2 viability, CellTiter-Fluor fluorescence, 22 h; series mostly up to 92.4 µM. The text has this: National Center for Advancing Translational Sciences [NCATS]
NIH Chemical Genomics Center [NCGC]
U.S. Environmental Protection Agency [EPA]
National Institutes of Environmental Health Sciences [NIEHS]
National Toxicology Program [NTP]
U.S. Food and Drug Administration [FDA]
Estrogen receptor (ER), a member of nuclear hormone receptor plays an important role in development, metabolic homeostasis and reproduction. Two subtypes of ER, ER-alpha and ER-beta, have similar expression patterns with some uniqueness in both types. Endocrine disrupting chemicals (EDCs) and their interactions with steroid hormone receptors like ER causes disruption of normal endocrine function. Therefore, it is important to understand the effect of environmental chemicals in ER signaling pathway. For identifying ER agonists, VM7Luc4E2 cell line has been used in the current assay.
VM7Luc4E2 cell line (provided by Denison MS, University of California) endogenously expresses full-length ER-alpha and is stably transfected with a plasmid containing four estrogen responsive elements (ERE) upstream of a luciferase reporter gene. This current screening for measuring luciferase reporter gene activity using VM7Luc4E2 cells against Tox21 10K library collection is a confirmation study on agonist mode screening in presence of ER-antagonist (ICI-182,780) at 10.0nM final concentration. The cytotoxicity of the compounds was tested in parallel by measuring the cell viability using CellTiter-Fluor assay system (Promega, Madison, WI) in the same wells.
Tox21 Assay Protocol Summary:
VM7Luc4E2 cells were cultured in phenol red free assay medium containing 10% charcoal stripped FBS for 5 days prior to the assay. The cells were dispensed at 4,000 cells in 4uL of assay medium per well into white wall/solid-bottom 1536-well plates (Corning Life Sciences, Corning, NY) using a Multidrop Combi (Thermo Fisher Scientific Inc., Waltham, MA) dispenser. After the assay plates were incubated at 37C and 5% CO2 for 24hr, 1uL of 10.0nM (final concentration) ICI-182,780 or assay buffer was added using two separate tips of Flying Reagent Dispenser (FRD, Aurora Discovery, San Diego, CA). Then 23nL of compounds dissolved in DMSO at 15 concentrations and positive controls or DMSO only was transferred to the assay plates by a Pintool station (Wako, San Diego, CA). The assay plates were incubated at 37C and 5% CO2 for 22hr. After 21hr incubation at 37C, 1uL/well CellTiter-Fluor reagent (Promega Corporation, Madison, WI) was added to each well using FRD and after 1hr incubation at 37C and 5% CO2, the fluorescence signal was measured on ViewLux plate reader (PerkinElmer, Shelton, CT).
In the case of `OCCCC1CCCCC1`, the Potency entry was “inactive”.
Still for that read-out and setting: with `NS(=O)(=O)c1ccccc1Cl` the entry was “inactive”.
As to `CCCN(CCC)CCc1cccc2c1CC(=O)N2`, the Potency entry is “inactive”.
Still for that read-out and setting: to `O=C1CCCC(=O)C1` belongs “inactive”.
As for `CCn1nc(C(=O)O)c(=O)c2cc3c(cc21)OCO3`, the Potency result was “inactive”.
On the same count and under the same terms, to `COCCCOCCCOC` belongs “inactive”; to `c1ccc([C@H]2CN3CCSC3=N2)cc1`, “inactive”; to `CCOC(=O)Nc1ccc(NCc2ccc(F)cc2)nc1N`, “inactive”.
On the same count and under the same terms, to `CC(C)(c1ccc(O)cc1)c1ccc(O)cc1` belongs “inactive”.
Same read-out and setting: to `O=c1[nH]c(=O)n([C@H]2C[C@H](O)[C@@H](CO)O2)cc1I` belongs “inactive”; to `OCCOc1ccc(OCCO)cc1`, “inactive”.
For the compound `O=C1OC(=O)C2CCCCC12` (stereo not given), the Potency result is “inactive”.
On to `CCC=O`, for which the Potency entry is “inactive”.
Still for that read-out and setting: to `Cn1cc(S(C)=O)c(=O)c2ccc(F)cc21` (stereo not given) belongs “inactive”.
`Cc1sccc1Br`: the Potency result is “inactive”.
Still for that read-out and setting: with `COc1ccccc1OCC(O)CN1CCN(CC(=O)Nc2c(C)cccc2C)CC1` (stereo not given) the entry was “inactive”; with `COc1nc(N)nc2c1ncn2[C@@H]1O[C@H](CO)[C@@H](O)[C@@H]1O`, “inactive”; with `C=C(C)C(=O)OCCCCCCCC(C)C`, “inactive”.
Still for that read-out and setting: to `O=C(CCCN1CCN(c2ccccn2)CC1)c1ccc(F)cc1` belongs “inactive”.
Same read-out and setting: to `CC(C)NC(=O)NC(C)C` belongs “inactive”.
Take `CO/N=C(/C(=O)N[C@@H]1C(=O)N2C(C(=O)OCOC(=O)C(C)(C)C)=C(C)CS[C@H]12)c1csc(N)n1`: the Potency result is “inactive”.
For `NC(CSCC(=O)O)C(=O)O` (stereo not given), the Potency result was “inactive”.
On to `N=C(N)c1ccccc1`, for which the Potency result was “inactive”.
On the same count and under the same terms, to `CN(C)CCCSc1ccccc1NC(=O)/C=C/c1ccccc1` belongs “inactive”.
For `CC(C)NCCCC1(C(N)=O)c2ccccc2-c2ccccc21`, the Potency entry was “inactive”.
Take `Cc1cc2c(cc1S(N)(=O)=O)S(=O)(=O)CCC2`: the Potency result is “inactive”.
Regarding `NCCCNCCSP(=O)(O)O`, the activity change, negative = cytotoxicity was -0.352% [at 8.39 µM].
Consider `CC(=O)CC(C)(C)C1CCCCC1`, for which the Potency entry is “inactive”.
On to `CCC(C)C1CCCCC1=O` (stereo not given), for which the Potency entry is “inactive”.
On the same count and under the same terms, to `CCc1cccc2c(CCO)c[nH]c12` belongs “inactive”.
Still for that read-out and setting: to `CC(=O)OC/C=C(\C)CC/C=C(\C)CCC=C(C)C` belongs “inactive”; to `CCCN1CCCC[C@H]1C(=O)Nc1c(C)cccc1C`, “inactive”.
As to `NS(=O)(=O)c1cc2c(cc1Cl)NC(C1CC3C=CC1C3)NS2(=O)=O` (stereo not given), the Potency result is “inactive”.
Turning to `CC(C)(C)NCCNC(C)(C)C`, the Potency result was “inactive”.
For `CCOC(=O)C(=O)OCC`, the Potency entry is “inactive”.
On the same count and under the same terms, with `CCOC(=O)CC(C)=O` the entry was “inactive”.
Same read-out and setting: to `COC(=O)c1cc(C(=O)OC)cc(S(=O)(=O)O)c1` belongs “inactive”.
The same measure, in the same setting: with `CCCCCCCCCCCC` the entry was “inactive”; with `CN(C(=O)c1c(O)c2ccccc2n(C)c1=O)c1ccccc1`, “inactive”.
In the case of `O=C(c1ccccc1)C1CCCCC1`, the Potency entry was “inactive”.
